Hits are enriched below; roughly 6.2% of the tested compounds scored in any of these assays.
RORgamma inh: qHTS for inhibitors of ROR gamma transcriptional activity. actives 5.4% (n = 310,000). Nuclear receptor ROR-gamma (Mus musculus), P51450. Drosophila S2 Gal4-RORgamma UAS-luciferase reporter, 20 h. AID 2551, 2010. Potency, µM (series often up to 53.6 µM), without a hit: at the highest dose activity change, negative = inhibition, actives largely listed as inhibitors; also: nearly all actives have a fitted effect of over 60% in size
Target sequence (P51450 whole entry, looked up, the tested form may be a part): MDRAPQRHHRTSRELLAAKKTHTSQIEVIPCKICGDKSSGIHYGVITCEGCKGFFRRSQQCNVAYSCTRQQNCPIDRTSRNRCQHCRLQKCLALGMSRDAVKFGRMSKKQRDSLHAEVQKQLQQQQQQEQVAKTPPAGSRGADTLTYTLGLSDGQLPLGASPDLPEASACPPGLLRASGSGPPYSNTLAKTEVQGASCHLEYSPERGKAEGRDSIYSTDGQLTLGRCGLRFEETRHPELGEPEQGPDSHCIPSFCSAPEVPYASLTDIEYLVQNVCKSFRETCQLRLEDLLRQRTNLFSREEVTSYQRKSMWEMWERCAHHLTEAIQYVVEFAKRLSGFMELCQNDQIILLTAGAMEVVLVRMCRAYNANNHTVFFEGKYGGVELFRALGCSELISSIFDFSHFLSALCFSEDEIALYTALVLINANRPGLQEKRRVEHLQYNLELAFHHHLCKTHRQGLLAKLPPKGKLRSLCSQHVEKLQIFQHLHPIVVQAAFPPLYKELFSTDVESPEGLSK
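Luminescence from a UAS-regulated Photinus luciferase reporter in stably transfected Drosophila Schneider cells is measured; decreased signal marks ROR gamma inhibition. Fusion expression is induced by 700 uM copper sulfate for 20 hr.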
VP16 counter: VP16 counterscreen qHTS for inhibitors of ROR gamma transcriptional activity; Drosophila S2 Gal4-VP16 UAS-luciferase, luminescence, 20 h; Potency, µM (top dose mostly 53.6 µM), for inactives: at the highest dose activity, negative = inhibition, hits mostly inhibitors; actives 3.5% (n = 310,000); AID 2546, 2010;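 also: Gal4-VP16 expression switched on by copper sulfate through the metallothionein promoter; nearly all actives have a fitted effect of over 50% in size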
KinaseGlo FLuc: Counterscreen for Luciferase (Kinase-Glo TM) Inhibition. Luciferin 4-monooxygenase (Photuris pensylvanica), Q27757. Kinase-Glo luciferase, ATP luminescence, 8 min. Potency, µM (top dose mostly 38.3 µM), inactives show top-dose activity change, negative = inhibition, hits mostly inhibitors. actives 0.28% (n = 200,000); also: nearly all actives have a fitted effect of over 60% in size
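Recombinant Kinase-Glo luciferase, 10 uM ATP (linear range), luciferin; imidazole pH 7.2 / KCl / MgCl2 / Tween / BSA buffer; 8 min RT; luminescence.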
Starred values were filed as active, the others as inactive; [ ] = another dose, or the depositor's remark. Calls follow the shape of the dose curve; as a rule, active = well fitted curve in the direction sought with a large enough effect; inconclusive = small, poorly fitted or top-dose-only effect, or another doubt; inactive = no such curve, though single readings can be large; an effect the other way counts as inactive or inconclusive. % is scaled to controls: 0 for no effect and ±100 for the full control effect; potency is read from the fitted curve at half-maximal effect.

How did O=C(O)[C@H]1[C@H]2C[C@H]3c4[nH]c5ccccc5c4CCN3C[C@@H]2CC[C@@H]1O do in these assays?
RORgamma inh: -19%; VP16 counter: -18%; KinaseGlo FLuc: -1%

What do the screens show for `Cc1ccc(S(=O)(=O)N(C(=O)c2ccncc2)c2ccc(OC(=O)c3ccncc3)c3ccccc23)c(C)c1`?
RORgamma inh: inconclusive; VP16 counter: inconclusive; KinaseGlo FLuc: -2%

How did CC(C)Oc1ccc(C(=O)N2CCN(C(=O)c3ccco3)CC2)cc1 do in these assays?
RORgamma inh: 7%; VP16 counter: 1%

Results for Cc1ccccc1NC(=O)NC1CCCc2ccccc21 (stereo not given) ?
RORgamma inh: 1%; VP16 counter: -5%

How did CCOC(=O)C1=C(C)N(C)C(=S)NC1c1cccc(Cl)c1Cl (stereo not given) do in these assays?
RORgamma inh: 4µM*; VP16 counter: inconclusive; KinaseGlo FLuc: 6%

What do the screens show for `COc1ccccc1C(=O)/C=C/c1ccc(N2CCCCC2)c([N+](=O)[O-])c1`?
RORgamma inh: 5.6µM*; VP16 counter: 6.3µM*; KinaseGlo FLuc: 0%

How did c1ccc(CN2CCC(=NNc3nc4ccccc4[nH]3)CC2)cc1 do in these assays?
RORgamma inh: 22µM*; VP16 counter: -25%; KinaseGlo FLuc: -2%

Results for O=C(N/N=C/c1c(Cl)cccc1Cl)c1ccc(F)cc1 ?
RORgamma inh: 11µM*; VP16 counter: -1%; KinaseGlo FLuc: 0%

Results for O=[N+]([O-])c1cc(/C=N/Nc2nc(N3CCCCC3)nc(N3CCCCC3)n2)ccc1O ?
RORgamma inh: -9%; VP16 counter: -9%; KinaseGlo FLuc: -3%

How did CC(=O)OC[C@@H]1O[C@@H](O/N=C2/C[C@@H](O)[C@@H](O)[C@@H]3[C@@H]4C(=O)N(Cc5ccccc5)C(=O)[C@H]4CC[C@@H]23)[C@H](OC(C)=O)[C@H](OC(C)=O)[C@@H]1OC(C)=O do in these assays?
RORgamma inh: 14%[10 µM]; VP16 counter: 4%[10 µM]

How did Oc1ccc(-c2csc(Nc3ncccn3)n2)c(O)c1 do in these assays?
RORgamma inh: 0%; VP16 counter: -13%; KinaseGlo FLuc: -2%

What do the screens show for `O=C(N/N=C/c1ccc(OCc2ccccc2)cc1)c1ccco1`?
RORgamma inh: inconclusive; VP16 counter: -2%

Results for Cn1c(NCc2ccco2)nc2c1c(=O)n(Cc1ccc(Cl)c(Cl)c1)c(=O)n2C ?
RORgamma inh: inconclusive; VP16 counter: -2%; KinaseGlo FLuc: -3%

Results for COC(=O)c1ccc2nc(NC(=O)C3CC3)sc2c1 ?
RORgamma inh: 8.9µM*; VP16 counter: inconclusive

What do the screens show for `CCOc1cccc(=O)c2c(C)n(Cc3ccccc3)c(C)c12`?
RORgamma inh: -1%; VP16 counter: -13%; KinaseGlo FLuc: -5%

Results for CC1CCCN(C(=S)NCCc2ccccc2)C1 (stereo not given) ?
RORgamma inh: inconclusive; VP16 counter: -1%; KinaseGlo FLuc: -1%

How did CC1CC(c2ccccc2)n2nc(NC(=O)c3ccco3)nc2N1 (stereo not given) do in these assays?
RORgamma inh: -41%; VP16 counter: -11%; KinaseGlo FLuc: 0%

What do the screens show for `CC(OC(=O)c1snc(C(=O)NC2CCCCC2)c1N)C(=O)NC(C)(C)C` (stereo not given)?
RORgamma inh: inconclusive; VP16 counter: inconclusive; KinaseGlo FLuc: 0%

Results for CC(=O)c1cccc(NS(=O)(=O)N2CCOCC2)c1 ?
RORgamma inh: -3%; VP16 counter: -2%

Results for CCN(CC)S(=O)(=O)c1ccc(C(=O)NC(=S)N(CCC#N)Cc2cccnc2)cc1 ?
RORgamma inh: 3.5µM*; VP16 counter: 11µM*; KinaseGlo FLuc: 0%

How did NC1=NCC(O)=C1c1nc2ccccc2[nH]1 do in these assays?
RORgamma inh: 11µM*; VP16 counter: 9%; KinaseGlo FLuc: -2%

How did Cc1nn(C(C)C(=O)N/N=C/c2ccc(N(C)C)cc2)c(C)c1[N+](=O)[O-] (stereo not given) do in these assays?
RORgamma inh: 42%; VP16 counter: 4%

What do the screens show for `COc1ccccc1Cn1c(C(C)C)nc2ccccc21`?
RORgamma inh: 7.9µM*; VP16 counter: -15%

Results for COCCn1c(C)cc(C2=NNC(=Nc3ccc(Cl)cc3Cl)SC2)c1C ?
RORgamma inh: -1%; VP16 counter: -4%; KinaseGlo FLuc: -7%

How did CC(C)CCNC(=S)Nc1ccccc1F do in these assays?
RORgamma inh: 7.9µM*; VP16 counter: 11µM*; KinaseGlo FLuc: 0%

What do the screens show for `Cc1nnc(NC(=O)c2sc3nc(-c4cccs4)cc(C(F)(F)F)c3c2N)s1`?
RORgamma inh: 4µM*; VP16 counter: inconclusive; KinaseGlo FLuc: 3%

What do the screens show for `COc1ccccc1NC(=O)c1nn(C)cc1Br`?
RORgamma inh: 17%; VP16 counter: -7%; KinaseGlo FLuc: -5%

What do the screens show for `Cc1c(NS(=O)(=O)c2ccc(N)cc2)c(=O)n(-c2ccccc2)n1C`?
RORgamma inh: -19%; VP16 counter: -9%

What do the screens show for `O[C@@H]1CN(Cc2ccccc2Cl)CC[C@H]1N1CCOCC1`?
RORgamma inh: 5%; VP16 counter: 1%

Results for COc1ccc(NC(=S)N2CCN(c3ccc([N+](=O)[O-])cc3)CC2)cc1OC ?
RORgamma inh: inconclusive; VP16 counter: 7.1µM*; KinaseGlo FLuc: -2%

Results for CCCCNC1c2ccccc2C(=O)N1Cc1ccccc1 (stereo not given) ?
RORgamma inh: inconclusive; VP16 counter: -12%

How did CC(=O)Nc1ccc(N2S(=O)(=O)c3ccccc3S2(=O)=O)cc1 do in these assays?
RORgamma inh: 4%; VP16 counter: 5%; KinaseGlo FLuc: 0%

How did Cc1cc2ncc(-c3cccs3)nc2cc1C do in these assays?
RORgamma inh: 10µM*; VP16 counter: inconclusive

How did COc1ccc(OC)c(N2C(=NC(=O)C3CCCCC3)SC3CS(=O)(=O)CC32)c1 (stereo not given) do in these assays?
RORgamma inh: 5%; VP16 counter: -2%

Results for COc1cccc(/C=N/n2c(N)nc3ccccc32)c1OC ?
RORgamma inh: inconclusive; VP16 counter: inconclusive; KinaseGlo FLuc: -2%

What do the screens show for `COc1cc(C#N)ccc1OCC(=O)Nc1cccc(S(=O)(=O)N2CCCC2)c1`?
RORgamma inh: -3%; VP16 counter: 1%; KinaseGlo FLuc: -1%

What do the screens show for `CC1CCc2c(sc3[nH]c(=S)n(C)c(=O)c23)C1` (stereo not given)?
RORgamma inh: 0.56µM*; VP16 counter: 0.89µM*

Results for Cc1ccc(NS(=O)(=O)c2cc(C(=O)O)ccc2Cl)cc1C ?
KinaseGlo FLuc: 0%

Results for Fc1ccc(-c2nnc(Cc3nnc(-c4ccc(F)cc4)o3)o2)cc1 ?
RORgamma inh: 5µM*; VP16 counter: inconclusive; KinaseGlo FLuc: 10%

Results for COc1ccc(OC)c(/C(O)=C/C(=O)C(=O)Nc2cc(C)ccc2OC)c1 ?
RORgamma inh: 3.5µM*; VP16 counter: 11µM*; KinaseGlo FLuc: 1%

How did O=C(Nc1ccccc1)C1CCCCC1 do in these assays?
RORgamma inh: 17%; VP16 counter: -1%; KinaseGlo FLuc: 1%

What do the screens show for `CC(C)OCCCn1c(=S)[nH]c2ccc(N3CCOCC3)cc2c1=O`?
RORgamma inh: 22%; VP16 counter: -1%; KinaseGlo FLuc: -4%

What do the screens show for `COc1ccc(C(=O)Nc2ccncc2)cc1[N+](=O)[O-]`?
RORgamma inh: 25%; VP16 counter: -25%

What do the screens show for `CCN(CC)c1ccc(S(=O)(=O)Nc2cc(Cl)ccc2Cl)cc1NC(=S)NC(=O)C1CCCC1`?
RORgamma inh: 5µM*; VP16 counter: 22µM*; KinaseGlo FLuc: 0%

Compound activity (PubChem BioAssay)
